Assay outcomes as filed in PubChem BioAssay.
Compounds with a hit are over-represented: about 2.2% of the library has one in this group of screens.
VLA-4 inh: inhibition in a human VLA-4 binding assay; P13612; VLA-4 expressing cells, ligand binding flow cytometry; inhibition, % (about 7 µM as worked out from the volumes in the protocol); 0.2% of 330,000 active; AID 2557; in the data active means inhibition above about 50%
JMJD2C inh: inhibitors of human GASC-1 (JMJD2C) demethylase | Q9H3R0 | GST-JMJD2C(1-420) H3K9me3 demethylation, DELFIA europium | inhibition, % at 2.35 µM | 0.069% of 330,000 active | AID 2099;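 active means more than half of a compound's replicate wells show inhibition beyond 50%, single wells judged on their own value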;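 further: signal counts dimethyl H3K9 product captured on neutravidin plate; 0% = median of DMSO wells and 100% = 0.3 times that DMSO median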
m5-HT2A agonist: agonists of mouse serotonin 5-HT2A receptor (HTR2A); CHO-K1 mHTR2A beta-arrestin complementation, luminescence; percent of 30 µM serotonin response; activation, % at 7.6 µM; 0.66% of 360,000 active;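 active means activation above a run cutoff, the mean activation of all tested compounds plus 3 SD, cut at about 14% in these data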;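 further: 0% = plate median of compound wells and 100% = 30 µM serotonin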
V-ATPase pHluor: yeast V-ATPase proton transport regulation by pHLuorin; S. cerevisiae, pHLuorin cytosolic pH fluorescence; response, % at 10 µM; 0.37% of 350,000 active; in the data active means response mostly above about 7.3%, no sharp cut-off; inactive means mostly below about 5.4%; further: actives read high
Exocytosis inh: blocks lytic granule exocytosis; TALL-104 LAMP-1 surface exposure, flow cytometry; cells stimulated with thapsigargin and PMA; inhibition, % at 10 µM; 0.66% of 360,000 active; AID 651702;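 active means inhibition above about 55%, limit read from the data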
MEX-5 binding: C. elegans MEX-5 TCR-2 RNA binding activity. Q9XUB2. MEX-5/FITC-TCR2 RNA binding, fluorescence polarization; active compounds read low. activity score (negative = inhibition of binding), % at 10 µM. 0.38% of 300,000 active. AID 1832;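 active means inhibition past about -25% in most replicates, and total fluorescence under double the plate's negative control median, limit read from the data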;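 further: 0% = DMSO and -100% = 5 µM competing unlabeled TCR2 RNA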
MOR ag counter: activates human mu opioid receptor in HTR2A counterscreen. shares compounds with m5-HT2A agonist. U2OS OPRM1 beta-arrestin PathHunter, luminescence; DMSO 0%, DAMGO 9.3 µM 100%. activation, % at 9.3 µM. 5.3% of 2,300 active;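 active means mean activation above the mean of DMSO-only wells plus 3 SD, cut at about 0.5% in these data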
HTR2A ag conf: confirmation of mouse HTR2A serotonin receptor agonists | shares compounds with m5-HT2A agonist | activation, % at 7.6 µM | CHO-K1 PathHunter beta-arrestin recruitment, luminescence; DMSO 0%, 30 µM serotonin 100% | 19% of 2,300 active;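 active means mean activation across triplicates above the hit threshold derived in the original primary screen, cut at about 15% in these data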
* hit, by the source's call; ? = inconclusive; / = not tested or not shown.

SMILES	VLA-4 inh	JMJD2C inh	m5-HT2A agonist	V-ATPase pHluor	Exocytosis inh	MEX-5 binding	MOR ag counter	HTR2A ag conf
Cn1c(=O)c2cc(NC(=O)Nc3cccnc3)ccc2n1Cc1cccc(C(F)(F)F)c1	/	/	-7	/	-3	/	/	/
CCN(CC)S(=O)(=O)c1cc(NC(=O)CN2CCN(c3ccccn3)CC2)ccc1C	21	-8	32*	-2	0	-1	-1	94*
Cc1cc(NC(=O)COC(=O)C2CCN(S(=O)(=O)c3cccc(Cl)c3Cl)CC2)no1	8	-1	24*	-1	-2	3	-1	-4
CCC1(c2ccccc2)NC(=O)N(CC(=O)Nc2cc(S(=O)(=O)N3CCCCCC3)ccc2OC)C1=O (stereo not given)	-7	-2	13	2	2	1	/	/
Cc1ccc2nc(/C(C#N)=C\c3ccc(Oc4ccc(C(F)(F)F)cc4[N+](=O)[O-])cc3)[nH]c2c1	11	-2	1	-1	1	-2	/	/
CCNC(=O)N1C[C@H]2CON(C)[C@H]2C[C@H]1c1ccccc1Br	/	/	1	2	2	/	/	/
O=C(c1cccc(C(=O)N(c2ccccn2)C2CCCCC2)c1)N(c1ccccn1)C1CCCCC1	5	10	30*	2	2	1	0	53*
CC1CN(C(=O)CS(=O)(=O)Cc2ccc(Cl)cc2)CC(C)O1 (stereo not given)	-10	-6	15*	2	23	1	-1	1
O=S(=O)(NCc1ccc(F)cc1)c1cc(Br)ccc1Br	3	4	18*	2	14	/	0	0
O=C(Nc1nc2ccccc2s1)c1ccc(F)cc1	-4	-2	53*	-2	1	-1	0	-3
CC(=O)C1=C(S(=O)(=O)c2ccc(C)cc2)CS(=O)(=O)C1	/	8	0	6	26	1	/	/
COc1ccccc1N(CC(=O)NC1CCCC1)S(=O)(=O)c1cccc(C(F)(F)F)c1	/	/	-1	-2	10	/	/	/
O=C(CSc1nc2ccc(Nc3nc(N4CCOCC4)nc(N4CCOCC4)n3)cc2s1)Nc1ccccc1F	-1	3	16*	1	1	/	0	-2
Fc1cccc(CCN2C(=S)NC[C@@H]2Cc2ccccc2)c1	-10	-19	-2	-3	-3	2	/	/
O=C(CN1C(=O)c2ccccc2C1=O)N1CCN(C(=O)c2ccco2)CC1	/	-11	1	5	0	2	/	/
O=C(/C=C/[C@H]1O[C@@H](n2ccc(=O)[nH]c2=O)[C@H](O)[C@@H]1O)NCCN1CCCCC1	/	/	16*	/	-3	/	-1	-3
COc1ccc(C(=O)N=C2SC3CS(=O)(=O)CC3N2c2ccc(C(C)=O)cc2)cc1 (stereo not given)	0	?	16*	-4	0	-3	0	-5
CC(=O)N1C[C@H]2CON(C)[C@H]2C[C@H]1c1ccccc1Br	/	/	18*	0	4	/	-1	-4
Cc1ccccc1C(=O)O/N=C(\c1ccccc1)c1ccccn1	-3	-7	23*	2	3	0	-1	43*
CCN(C(=O)CN1CC(C)OC(C)C1)c1c(N)n(Cc2ccccc2)c(=O)[nH]c1=O (stereo not given)	-2	-3	3	-1	1	0	/	/
C/C(=C\C(=O)c1ncc(C(F)(F)F)cc1Cl)N(C)C	-2	-7	21*	1	1	-2	-1	-6
CN(C)/C=C(\C=O)c1ncc(C(F)(F)F)cc1Cl	4	-11	2	-1	11	3	/	/
Cc1cc(C)c(OCCCNCc2ccccc2)c(Br)c1	5	-10	20*	2	48	-1	0	4
COc1ccc(C=CC(=O)c2ccc3cc(OC)c(OC)cc3c2)cc1OC	/	/	17*	-5	6	/	-1	1
O=C(/C(=C\c1ccccc1)c1nc2ccccc2[nH]1)c1ccc(Cl)cc1	4	2	-5	-1	46	-1	/	/
SMILES	VLA-4 inh	JMJD2C inh	m5-HT2A agonist	V-ATPase pHluor	Exocytosis inh	MEX-5 binding	MOR ag counter	HTR2A ag conf
Cc1ccc(-c2nc(=S)c3c(n2Cc2ccco2)CCCC3)cc1	/	/	-2	2	7	/	/	/
O=C(COC(=O)COc1ccc2c(c1)CCC2)Nc1ccccc1C(F)(F)F	4	0	-5	5	-7	/	/	/
OCCNc1ncnc2c1c(-c1ccccc1)c(-c1ccccc1)n2Cc1ccco1	-1	-18	14*	1	1	0	-1	-3
COc1ccc(Nc2nc(N)nc(CN3CCc4ccccc4C3)n2)cc1	2	-4	-6	-1	2	1	/	/
CCOC(=O)C1CCN(S(=O)(=O)c2c(C)n(C)c(=O)n(C)c2=O)CC1	-2	35	21*	3	2	-2	-1	-1
Cc1cc(C)n(-c2nnc(C)n2N)n1	-1	9	18*	1	-2	0	0	-5
CC1CCCC(C)N1CCCNC(=O)C1CCCN(S(=O)(=O)N2CCCCC2)C1 (stereo not given)	/	/	-1	/	0	/	/	/
CC(C)(C)OC(=O)CNC(=O)c1[nH]cnc1C(=O)NCC(=O)OCc1ccccc1	-13	-1	15*	5	-3	2	0	3
NC(=O)SCC(=O)Nc1ccc(Cl)c(Cl)c1	-11	-8	10	-2	3	/	/	/
CCOc1ccc(N2C(=O)CC(N(CCc3ccccc3)C(=O)/C=C/C(=O)O)C2=O)cc1 (stereo not given)	4	5	6	1	-1	-2	/	/
CC(=O)c1ccc(C(=O)N2CCCC(CO)(Cc3ccccc3C)C2)s1 (stereo not given)	/	-7	1	0	2	-2	/	/
COc1cc(C(=O)N2CCN(C3CCCCC3)CC2)cc(OC)c1OC	0	0	15*	3	-10	-3	0	-3
OC(COCC1COc2ccccc2O1)CN1CCN(c2ccccc2F)CC1 (stereo not given)	-16	-20	15*	-1	-6	5	0	36*
